The structures appear in SMILES notation. A number with no mark means an inactive call. Inconclusive results are not listed. Activity calls are given as the source filed them. Unless noted, calls follow the shape of the dose curve; as a rule, active = well fitted curve in the direction sought with a large enough effect in the repeat runs; inconclusive = weak or mixed curves; inactive = no such curve, though single readings can be large; an effect the other way counts as inactive or inconclusive.

Experiment [1] in a line: qHTS RealTime-Glo MT Cell Viability Assay in HEK293 cells - 0 hour (AID 1224880). Also: top concentration of the series differs between compounds; nearly all actives have a fitted effect of over 45% in size. An outline of the steps: (§1)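 HEK293 cells mixed with RealTime-Glo reagents (NanoLuc plus cell-permeant prosubstrate) at 600 cells/well, preincubated 5 h at 37 C/5% CO2, then given 23 nL compound in DMSO. Nonlytic luminescence from viable cells was read at 0, 8, 16, 24, 32 and 40 h.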
For orientation: In qHTS, concentration-response curves come from the screen itself.

Experiment [2] in a line: A CellTox Green Cytotoxicity Assay to monitor cytotoxicity in HEK293 cells - 32 hour (AID 1224881). Also: nearly all actives have a fitted effect of over 40% in size. The method in brief:
(§2)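 HEK293 cells premixed with CellTox Green dye were seeded at 600 cells/well and left 5 h at 37 C/5% CO2 before pin transfer of 23 nL compound in DMSO. Fluorescence from dye bound to dead-cell DNA was read during 40 h treatment.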

Experiment [3] in a line: A CellTox Green Cytotoxicity Assay to monitor cytotoxicity in HepG2 cells - 0 hour (AID 1224882). Also: nearly all actives have a fitted effect of over 35% in size. An outline of the steps: (§3)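 HepG2 cells were seeded together with the CellTox Green dye at 600 cells/well, left 5 h at 37 C/5% CO2, then given compounds in DMSO. Fluorescence from dye bound to dead-cell DNA was read repeatedly over 40 h of treatment at 37 C.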
Experiment [4] is described as follows: A CellTox Green Cytotoxicity Assay to monitor cytotoxicity in HepG2 cells - 32 hour (AID 1224883). Also: nearly all actives have a fitted effect of over 50% in size. Also: potency is read from the fitted curve at half-maximal effect. An outline of the steps:
as §3

Experiment [5] is described as follows: A CellTox Green Cytotoxicity Assay to monitor cytotoxicity in HEK293 cells - 8 hour (AID 1224884). Also: nearly all actives have a fitted effect of over 35% in size. An outline of the steps:
as §2

Experiment [6] is described as follows: qHTS RealTime-Glo MT Cell Viability Assay in HepG2 cells - 16 hour (AID 1224885). Also: nearly all actives have a fitted effect of over 50% in size. The method in brief: (§4)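 Cell number in HepG2 cultures estimated from NanoLuc luminescence generated by metabolic reduction of a prosubstrate by living cells. The homogeneous, nonlytic format allowed repeated reads at 0, 8, 16, 24, 32 and 40 h of compound exposure.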
Experiment [7] is described as follows: qHTS RealTime-Glo MT Cell Viability Assay in HEK293 cells - 24 hour (AID 1224886). Also: top concentration of the series differs between compounds; nearly all actives have a fitted effect of over 50% in size. The method in brief: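 Homogeneous bioluminescent viability format in HEK293 cells (600 cells/well). Following 5 h at 37 C/5% CO2, 23 nL compound was pintooled; the signal was measured repeatedly during 40 h incubation.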
The nature of experiment [8]: qHTS RealTime-Glo MT Cell Viability Assay in HEK293 cells - 8 hour (AID 1224887). Also: top concentration of the series differs between compounds; nearly all actives have a fitted effect of over 50% in size. The method in brief:
as §1

Experiment [9] can be described thus: A CellTox Green Cytotoxicity Assay to monitor cytotoxicity in HEK293 cells - 16 hour (AID 1224888). Also: nearly all actives have a fitted effect of over 35% in size. An outline of the steps:
as §2

Experiment [10] is described as follows: qHTS RealTime-Glo MT Cell Viability Assay in HepG2 cells - 0 hour (AID 1224889). Also: nearly all actives have a fitted effect of over 50% in size. An outline of the steps: as §4
The nature of experiment [11]: A CellTox Green Cytotoxicity Assay to monitor cytotoxicity in HepG2 cells - 8 hour (AID 1224890). Also: nearly all actives have a fitted effect of over 45% in size. An outline of the steps: as §3
The nature of experiment [12]: qHTS assay to identify small molecule antagonists of the estrogen receptor alpha (ER-alpha) signaling pathway using the BG1 cell line in the presence of 0.1 nM 17-beta-estradiol - cell viability counter screen (AID 1259241). Also: nearly all actives have a fitted effect of over 40% in size. The method in brief:
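VM7Luc4E2, 4,000 cells/well, phenol red-free medium + 10% charcoal-stripped FBS; 24 hr plating; cpd + 0.1 nM E2 final, 22 hr 37C/5% CO2; CellTiter-Fluor 30 min, fluorescence.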

Experiment [13] can be described thus: qHTS assay to identify small molecule antagonists of the androgen receptor (AR) signaling pathway using the MDA cell line in the presence of 0.5 nM R1881 - cell viability counter screen (AID 1259242). Also: nearly all actives have a fitted effect of over 45% in size. An outline of the steps: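 MDA-kb2 cells (human breast carcinoma, stably carrying MMTV-luciferase reporter) were exposed to compounds with 0.5 nM R1881 (final) for 16 hr at 37C, 0% CO2; viability then read as live-cell protease fluorescence (CellTiter-Fluor, 30 min) in the same wells.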

The target in experiment [14] is Estrogen receptor (Homo sapiens) (UniProt P03372). In words: qHTS assay to identify small molecule antagonists of the estrogen receptor alpha (ER-alpha) signaling pathway using the BG1 cell line in the presence of 0.1 nM 17-beta-estradiol (AID 1259244). Also: nearly all actives have a fitted effect of over 50% in size. An outline of the steps:
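VM7Luc4E2 cells (endogenous full-length ER-alpha, stable 4xERE-luciferase) were grown 5 days in phenol red-free medium with charcoal-stripped FBS, then exposed 22 h at 37C to compounds plus 0.1 nM (final) 17beta-estradiol; ONE-Glo luminescence read-out.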

Experiment [15] in a line: qHTS assay to identify small molecule phospholipidosis (PLD) inducers (AID 1259344; active = well fitted curve in the direction sought with a large enough effect; an effect the other way counts as inactive or inconclusive). An outline of the steps:
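Fluorescent phospholipid staining (LipidTOX Red) measured by automated microscopy in fixed HepG2 cells after 24 h treatment; nuclei counterstained with Hoechst 33342; amiodarone as reference inducer.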

Experiment [16] is described as follows: qHTS assay to identify small molecule HDAC inhibitors (AID 1259364). Also: top concentration of the series differs between compounds; nearly all actives have a fitted effect of over 45% in size. The method in brief:
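Wild-type HCT-116 cells were plated overnight, exposed to compounds for 2 h at 37 °C, then given HDAC-Glo class I/II luminogenic reagent for 30 min at room temperature before luminescence was read.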

The nature of experiment [17]: qHTS assay to identify small molecule agonists of the sonic hedgehog signaling (Shh) pathway - cell viability counter screen (AID 1259366). Also: nearly all actives have a fitted effect of over 50% in size. An outline of the steps:
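Cytotoxicity counter screen run in the same wells as the Shh reporter assay. NIH/3T3 cells carrying a Gli1 response element–driven luciferase were treated with DMSO-dissolved compounds for 24hr, and live-cell protease activity was measured with CellTiter-Fluor.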

A short description of experiment [18]: qHTS assay to identify small molecule antagonists of the sonic hedgehog signaling (Shh) pathway - cell viability counter screen (AID 1259367). Also: nearly all actives have a fitted effect of over 55% in size. An outline of the steps: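 Using CellTiter-Fluor, viability of Gli1-Luc reporter 3T3 cells is read by fluorescence in the wells used for the Shh luciferase assay. Treatment lasts 23 hr with conditioned medium, then reagent 1 hr at 37C.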

Experiment [19] is described as follows: qHTS assay to identify small molecule HDAC inhibitors - cell viability counter screen (AID 1259365). An outline of the steps: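 Luminescence from CellTiter-Glo, developed 30min at room temperature, reports viability of wild-type HCT-116 cells treated 2hr with compounds at 37 C and 5% CO2 after overnight plating.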
Experiment [20] concerns the target Androgen receptor (Homo sapiens) (UniProt P10275). In words: qHTS assay to identify small molecule antagonists of the androgen receptor (AR) signaling pathway using the MDA cell line in the presence of 0.5 nM R1881 (AID 1259243). Also: nearly all actives have a fitted effect of over 50% in size. The method in brief:
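MDA-kb2 human breast carcinoma cells carrying an MMTV-luciferase reporter (AR- and GR-responsive) were plated, rested 5 hr at 37C, dosed with compounds, then stimulated with 0.5 nM R1881 (final) for 16 hr; luminescence was read after ONE-Glo.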

Estrogen receptor (Homo sapiens), sequence (P03372 whole entry, looked up): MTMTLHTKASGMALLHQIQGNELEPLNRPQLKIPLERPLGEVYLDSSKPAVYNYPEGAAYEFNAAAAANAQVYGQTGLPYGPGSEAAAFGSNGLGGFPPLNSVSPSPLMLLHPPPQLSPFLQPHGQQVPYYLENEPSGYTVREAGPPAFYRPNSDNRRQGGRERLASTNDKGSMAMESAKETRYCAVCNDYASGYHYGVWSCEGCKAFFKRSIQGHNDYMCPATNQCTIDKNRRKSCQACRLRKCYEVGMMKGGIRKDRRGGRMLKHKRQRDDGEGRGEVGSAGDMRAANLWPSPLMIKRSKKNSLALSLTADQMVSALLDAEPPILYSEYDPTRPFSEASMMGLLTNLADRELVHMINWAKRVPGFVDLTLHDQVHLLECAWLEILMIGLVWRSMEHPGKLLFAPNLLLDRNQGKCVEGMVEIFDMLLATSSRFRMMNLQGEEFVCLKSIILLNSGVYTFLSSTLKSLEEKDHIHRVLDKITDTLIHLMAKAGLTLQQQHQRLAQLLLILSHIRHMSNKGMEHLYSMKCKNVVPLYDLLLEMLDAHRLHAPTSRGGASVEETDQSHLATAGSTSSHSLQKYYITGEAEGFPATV
Androgen receptor (Homo sapiens), sequence (P10275 whole entry, looked up): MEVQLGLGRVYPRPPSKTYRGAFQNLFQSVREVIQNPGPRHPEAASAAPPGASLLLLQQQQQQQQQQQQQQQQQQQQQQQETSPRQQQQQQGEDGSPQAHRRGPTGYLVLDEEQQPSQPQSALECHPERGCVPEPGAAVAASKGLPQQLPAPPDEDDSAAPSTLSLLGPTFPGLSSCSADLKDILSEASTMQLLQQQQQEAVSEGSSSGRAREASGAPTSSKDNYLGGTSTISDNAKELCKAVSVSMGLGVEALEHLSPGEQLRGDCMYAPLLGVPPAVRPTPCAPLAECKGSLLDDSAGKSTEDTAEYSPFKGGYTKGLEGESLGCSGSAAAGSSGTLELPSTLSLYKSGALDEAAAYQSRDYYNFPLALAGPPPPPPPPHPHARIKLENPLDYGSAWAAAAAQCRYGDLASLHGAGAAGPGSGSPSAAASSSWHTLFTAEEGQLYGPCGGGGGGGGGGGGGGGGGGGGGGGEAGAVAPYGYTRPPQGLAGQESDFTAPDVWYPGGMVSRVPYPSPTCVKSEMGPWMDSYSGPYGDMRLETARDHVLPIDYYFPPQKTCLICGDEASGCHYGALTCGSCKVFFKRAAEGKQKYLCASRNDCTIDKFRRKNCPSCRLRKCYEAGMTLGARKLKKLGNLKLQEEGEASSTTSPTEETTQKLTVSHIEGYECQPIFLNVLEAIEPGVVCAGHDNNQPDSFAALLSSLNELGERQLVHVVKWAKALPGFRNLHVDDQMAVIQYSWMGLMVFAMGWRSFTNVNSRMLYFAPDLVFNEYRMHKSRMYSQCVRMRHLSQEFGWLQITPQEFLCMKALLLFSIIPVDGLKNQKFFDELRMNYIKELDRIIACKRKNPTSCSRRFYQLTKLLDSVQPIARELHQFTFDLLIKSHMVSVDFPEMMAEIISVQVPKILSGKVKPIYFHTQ

Consider `CC(C)[C@H](N)C(=O)OCCOCn1cnc2c(=O)[nH]c(N)nc21`, for which the molecule was called inactive in [1], in [6], in experiment [12], in [13], in experiment [14] and in experiment [18]. For the same molecule, the Potency result in [2], in experiment [3], in experiment [4], in [5], in [7] and in experiment [8] was “inactive” throughout. Besides, the Potency entry in experiment [9], in experiment [10], in [11], in [15], in experiment [16] and in experiment [17] was “inactive” each time.
For the molecule `O=C(O)C(O)[C@H](O)[C@@H](O)[C@H](O)[C@H](O)CO` (stereo not given in full), the molecule was called inactive in experiment [1], in experiment [6], in experiment [12], in [13], in experiment [14] and in experiment [19]. Moreover, the result in experiment [18] was inactive. Further, the Potency result in experiment [2], in [3], in [4], in experiment [5], in experiment [7] and in experiment [8] was “inactive” throughout. Also, the Potency result in experiment [9], in experiment [10], in [11], in [16] and in experiment [17] was “inactive” throughout.
With `CCCC(=O)O[C@]1(C(=O)CCl)[C@@H](C)C[C@H]2[C@@H]3CCC4=CC(=O)C=C[C@]4(C)[C@@]3(F)C(=O)C[C@@]21C`, the molecule was called inactive in [1], in experiment [6], in experiment [12], in [13], in [19] and in experiment [18]. Besides, the Potency result in [2], in experiment [3], in experiment [4], in experiment [5], in experiment [7] and in experiment [8] was “inactive” throughout. In addition, the Potency entry in experiment [9], in experiment [10], in [11], in experiment [20], in experiment [15] and in [17] was “inactive” each time.
Turning to `CCCCCOC(=O)Nc1nc(=O)n([C@@H]2O[C@H](C)[C@@H](O)[C@H]2O)cc1F`, the molecule was classed as inactive in [1], in [6], in [12], in experiment [13], in experiment [14] and in experiment [19]. Besides, the molecule was called inactive in experiment [18]. Moreover, the Potency entry in [2], in experiment [3], in [4], in experiment [5], in experiment [7] and in [8] was “inactive” in each case. For the same molecule, the Potency entry in experiment [9], in [10], in [11], in experiment [15] and in experiment [17] was “inactive” each time.
Take `CCCC(C)CO` (stereo not given): the outcome in experiment [1], in experiment [6], in experiment [12], in experiment [13], in experiment [19] and in [18] was inactive. Further, the Potency result in experiment [2], in experiment [3], in experiment [4], in [5], in experiment [7] and in experiment [8] was “inactive” throughout. The Potency result in experiment [9], in experiment [10], in experiment [11], in experiment [20] and in [16] was “inactive” each time.
For the molecule `Nc1cc(C(Cl)=C(Cl)Cl)c(S(N)(=O)=O)cc1S(N)(=O)=O`, the molecule was called inactive in [1], in [6], in [12], in experiment [13], in experiment [14] and in experiment [18]. In addition, the Potency entry in experiment [2], in experiment [3], in experiment [4], in experiment [5], in experiment [7] and in experiment [8] was “inactive” each time. Moreover, the Potency entry in experiment [9], in experiment [10], in [11], in [15], in [16] and in experiment [17] was “inactive” throughout.
In the case of `CCCCCCCCN(C)CCCCCCCC`, the molecule was classed as inactive in experiment [1], in experiment [6], in experiment [12], in experiment [13], in experiment [19] and in experiment [18]. The Potency result in experiment [2], in experiment [3], in experiment [5], in experiment [7], in [8] and in experiment [9] was “inactive” each time. Further, the Potency result in [10], in [11], in experiment [20], in experiment [16] and in [17] was “inactive” throughout. Besides, the Potency in experiment [4] is 22.1 µM (active).

The values are drawn from PubChem BioAssay (Tox21).
